# From the supplement of paper PMC10646978
# ± gives the standard deviation.
# Legend:
# Settings in all cases: modulator concentration 10 µM
# [1] = tested on: RAW-Dual (murine macrophage reporter line); assay: NF-kB reporter (SEAP) activity fold change vs agonist alone; higher = enhanced NF-kB activity
# How it was run: (§1)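 Compound reached 10 μM final in each well by pin transfer, onto RAW-Dual murine macrophage reporter cells seeded at 50 000 per well in 384-well plates. After 1 hour at 37 °C, the cells were stimulated overnight with a PRR agonist. SEAP in the supernatant was read with QUANTI-Blue at 620 nm absorbance for NF-κB, and Lucia luciferase was read with QUANTI-Luc luminescence for IRF. Each signal was turned into fold change against the mean agonist-only control on the same plate, and two replicate plates were averaged with propagated errors.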
# [2] = tested on: RAW-Dual (murine macrophage reporter line); assay: IRF reporter (Lucia luciferase) activity fold change vs agonist alone; higher = enhanced IRF activity
# How it was run: as §1
# [3] = tested on: RAW-Dual (murine macrophage reporter line); assay: viability score (confluency relative to resting cells, overnight) (fraction); higher = more viable, active = viable (0.7 or more)
# How it was run: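 Compound was added at a final 10 μM to RAW-Dual macrophages in 384-well plates and left overnight. Confluency was imaged with IncuCyte, and two masks were generated in IncuCyte software over all imaged wells. Each viability score is confluency relative to resting cells, and a compound met the cutoff only when both masks were above 70% of resting cells.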
# [4] = agonist: CpG ODN 1826 0.5 ug/mL
SMILES,"NF-kB reporter [1, 4]",NF-kB reporter ([1]; agonist: LPS 0.1 ug/mL),NF-kB reporter ([1]; agonist: MPLA […]),IRF reporter ([2]; agonist: 3'3'-cGAMP 10 ug/mL),IRF reporter ([2]; agonist: LPS 0.1 ug/mL),IRF reporter ([2]; agonist: MPLA […]),viability score [3]
CC1CC(=O)C2=C(C1)OC(N)=C(C#N)C2c1cccc2ccccc12 (configuration not stated),1.04 ± 0.059,1.06 ± 0.065,1.03 ± 0.11,0.988 ± 0.033,1.26 ± 0.088,1.24 ± 0.14,1 (active)
CC1CCc2nc(NC(=O)C3CCCN3S(C)(=O)=O)sc2C1 (configuration not stated),0.812 ± 0.037,1.03 ± 0.082,1.08 ± 0.057,0.983 ± 0.045,1.35 ± 0.27,1.44 ± 0.48,0.964 (active)
Cc1ccc(COc2ccc3c(C)c(C)c(=O)oc3c2C)cc1,0.785 ± 0.067,0.84 ± 0.043,1 ± 0.098,0.761 ± 0.041,1.32 ± 0.1,1.53 ± 0.13,0.984 (active)
c1ccc(CC(=NNc2ccccc2)c2ccc(-c3ccccc3)cc2)cc1,0.855 ± 0.091,0.879 ± 0.069,1.07 ± 0.11,0.657 ± 0.028,1.3 ± 0.2,1.35 ± 0.28,1.03 (active)
O=C(OC(=Cc1nccn1Cc1ccc(Cl)cc1)c1ccccc1)c1ccccc1,0.323 ± 0.021,0.481 ± 0.05,0.394 ± 0.026,0.37 ± 0.015,1.36 ± 0.12,1.51 ± 0.13,0.973 (active)
Cc1cc(C)c(S(=O)(=O)N2CCN(C(=O)N(C)C)CC2)c(C)c1,1.83 ± 0.4,1.21 ± 0.24,2.12 ± 0.63,0.505 ± 0.32,0.802 ± 0.48,0.738 ± 0.31,0.564 (inactive)
OCCOCCN1CCN(C(c2ccccc2)c2ccc(Cl)cc2)CC1 (configuration not stated) [Prestw-133],1.07 ± 0.083,0.934 ± 0.071,1.07 ± 0.11,0.763 ± 0.024,1 ± 0.14,1.01 ± 0.21,1.04 (active)
Cc1c(C)c2c(c(C)c1O)CCC(C)(CCCC(C)CCCC(C)CCCC(C)C)O2 (configuration not stated),1.02 ± 0.085,0.997 ± 0.052,1.06 ± 0.023,0.92 ± 0.057,0.965 ± 0.13,0.994 ± 0.1,0.987 (active)
Nc1ccc(C=Cc2ccccc2)cc1,0.964 ± 0.097,0.776 ± 0.038,0.976 ± 0.034,0.174 ± 0.012,0.857 ± 0.089,0.719 ± 0.056,0.973 (active)
Br.C=CCn1c(=N)n(CC(=O)c2cccc([N+](=O)[O-])c2)c2ccccc21,0.571 ± 0.058,0.997 ± 0.057,0.905 ± 0.062,1.13 ± 0.064,1.16 ± 0.099,0.973 ± 0.2,1.01 (active)
COc1cc(Nc2ncc(F)c(Nc3ccc4c(n3)N(COP(=O)(O)O)C(=O)C(C)(C)O4)n2)cc(OC)c1OC,0.724 ± 0.063,0.825 ± 0.072,1.12 ± 0.1,0.869 ± 0.098,1.18 ± 0.22,1.25 ± 0.35,0.931 (active)
CCCCCCCCCCCCCCCCOc1nc2ccc(C)cc2c(=O)o1,1.1 ± 0.32,1.09 ± 0.057,0.961 ± 0.13,0.921 ± 0.034,1.27 ± 0.15,1.08 ± 0.23,1 (active)
Cc1ccccc1C(OCCN(C)C)c1ccccc1.O=C(O)CC(O)(CC(=O)O)C(=O)O (configuration not stated),1.35 ± 0.36,1.34 ± 0.23,2.11 ± 1,0.582 ± 0.024,1.51 ± 0.14,1.25 ± 0.12,0.981 (active)
COc1ccc(C)c2sc(=NC(=O)c3ccccc3)n(C)c12,1.16 ± 0.11,1.17 ± 0.06,2.25 ± 0.073,0.904 ± 0.05,0.969 ± 0.15,2.01 ± 0.31,0.99 (active)
COCC(C)(CNS(=O)(=O)c1ccccc1Br)OC (configuration not stated),0.978 ± 0.091,1.13 ± 0.091,0.933 ± 0.1,0.982 ± 0.049,1.07 ± 0.11,1.06 ± 0.18,0.993 (active)
CCOC(=O)c1cnn(CCOc2ccccc2)c1N,1.05 ± 0.081,0.851 ± 0.079,1.02 ± 0.11,0.975 ± 0.052,1.22 ± 0.13,1.31 ± 0.2,1 (active)
Cc1onc(-c2ccccc2)c1-c1ccc(S(N)(=O)=O)cc1,1.64 ± 0.26,1.08 ± 0.4,1.25 ± 0.3,1.02 ± 0.031,1.02 ± 0.2,0.898 ± 0.11,0.98 (active)
Cc1cccc2sc(NNC(=O)c3ccc(S(=O)(=O)N4CCc5ccccc5C4)cc3)nc12,0.923 ± 0.093,0.973 ± 0.063,0.93 ± 0.079,0.929 ± 0.067,1.2 ± 0.2,0.93 ± 0.11,0.995 (active)
O=C(NCC1CN(c2ccc(N3CCOCC3=O)cc2)C(=O)O1)c1ccc(Cl)s1 (configuration not stated),1.36 ± 0.18,1.09 ± 0.41,0.984 ± 0.063,0.898 ± 0.031,1.21 ± 0.43,1.03 ± 0.08,1 (active)
CSc1ccccc1NC(=O)C1CCCN(c2ccc(-n3cncn3)nn2)C1 (configuration not stated),0.991 ± 0.073,1.04 ± 0.099,1.18 ± 0.063,0.973 ± 0.077,1.23 ± 0.22,1.43 ± 0.37,0.995 (active)
Cc1cc(OCC(=O)Nc2ccc(Cl)c(C(F)(F)F)c2)ccc1Cl,0.934 ± 0.079,0.942 ± 0.056,1.24 ± 0.11,1.02 ± 0.051,1.7 ± 0.1,1.83 ± 0.19,0.971 (active)
CCOc1ccccc1OCCCCOc1cccc(Cl)c1,0.947 ± 0.15,1.04 ± 0.093,0.951 ± 0.084,0.956 ± 0.025,1.21 ± 0.15,1.23 ± 0.2,1 (active)
COc1ccc(Cl)cc1C(=O)NCCc1ccc(S(=O)(=O)NC(=O)NC2CCCCC2)cc1,0.75 ± 0.067,0.932 ± 0.056,0.987 ± 0.09,1.06 ± 0.052,1.36 ± 0.099,1.44 ± 0.15,1 (active)
COc1nc(C)cnc1NS(=O)(=O)c1cccnc1-c1ccc(-c2nnco2)cc1,0.964 ± 0.21,0.98 ± 0.18,1 ± 0.09,0.852 ± 0.047,0.982 ± 0.26,1.06 ± 0.24,0.979 (active)
COc1ccc2nc(NCCCn3ccnc3)sc2c1,0.921 ± 0.07,1.02 ± 0.11,1.04 ± 0.1,0.836 ± 0.034,1.15 ± 0.14,1.25 ± 0.2,0.985 (active)
O=S1(=O)N=C(NN=Cc2ccccc2O)c2ccccc21,1 ± 0.081,0.95 ± 0.14,1.1 ± 0.12,1 ± 0.049,1.25 ± 0.16,1.46 ± 0.25,1.03 (active)
